Source: the supplement of paper PMC8728848
Only a selection was taken, and the strongest signals are over-represented in it overall.

Tests used:
Test in all cases: glycan array binding signal (z-score within array); higher = stronger binding
Settings in all cases: glycan notation: IUPAC condensed, linker removed
[1] = target: Neu5Ac(a2-3)Gal(b1-4)GlcNAc(b1-3)Gal(b1-4)GlcNAc(b1-3)Gal(b1-4)GlcNAc
Procedure, shortened: (§1)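 Arrays were curated from the Consortium for Functional Glycomics database, 3228 in total, and kept only where the protein sequence was available. Binding is expressed as a within-array Z-score. This score was averaged across arrays of the same protein sequence at different concentrations or buffers and across linkers, and negative values can be read as non-binding.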

[2] = target: Neu5Ac(a2-3)Gal(b1-4)GlcNAc(b1-3)Gal(b1-4)GlcNAc(b1-3)GalNAc
Procedure, shortened: as §1

[3] = target: Neu5Ac(a2-3)Gal(b1-4)GlcNAc6S
Procedure, shortened: as §1

[4] = target: Neu5Ac(a2-3)Gal(b1-4)[Fuc(a1-3)]GlcNAc6S
Procedure, shortened: as §1

[5] = target: Neu5Ac(a2-3)Gal6S(b1-4)GlcNAc
Procedure, shortened: as §1

[6] = target: Neu5Ac(a2-3)Gal6S(b1-4)[Fuc(a1-3)]GlcNAc
Procedure, shortened: as §1

[7] = target: Neu5Ac(a2-6)Gal(b1-4)Glc
Procedure, shortened: as §1

[8] = target: Neu5Ac(a2-6)Gal(b1-4)GlcNAc(b1-3)[Neu5Ac(a2-6)Gal(b1-4)GlcNAc(b1-6)]GalNAc
Procedure, shortened: as §1

[9] = target: Neu5Ac(a2-8)Neu5Ac
Procedure, shortened: as §1

[10] = target: Neu5Ac(a2-8)Neu5Ac(a2-3)Gal(b1-3)GalNAc(b1-4)[Neu5Ac(a2-3)]Gal(b1-4)Glc
Procedure, shortened: as §1

[11] = target: Neu5Gc(a2-3)Gal(b1-3)[Fuc(a1-4)]GlcNAc
Procedure, shortened: as §1

[12] = target: Neu5Gc(a2-3)Gal(b1-4)GlcNAc(b1-3)Gal(b1-4)GlcNAc(b1-2)Man(a1-3)[Neu5Gc(a2-3)Gal(b1-4)GlcNAc(b1-3)Gal(b1-4)GlcNAc(b1-2)Man(a1-6)]Man(b1-4)GlcNAc(b1-4)GlcNAc
Procedure, shortened: as §1

[13] = target: Neu5Gc(a2-6)GalNAc
Procedure, shortened: as §1

[14] = target: Neu5Gc(a2-8)Neu5Ac(a2-3)Gal(b1-4)GlcNAc
Procedure, shortened: as §1

B1: diCBM40 CPF071 (Clostridium perfringens) (protein)
chain: MAHHHHHHVGTGSNDDDDKSPDPMLSSLGEYKDINLESSNASNITYDLEKYKNLDEGTIVVRFNSKDSKIQSLLGISNSKTKNGYFNFYVTNSRVGFELRNQKNEGNTQNGTENLVHMYKDVALNDGDNTVALKIEKNKGYKLFLNGKMIKEVKDTNTKFLNNIENLDSAFIGKTNRYGQSNEYNFKGNIGFMNIYNEPLGDDYLLSKTGETKALNGSELGSGSGLSSLGEYKDINLESSNASNITYDLEKYKNLDEGTIVVRFNSKDSKIQSLLGISNSKTKNGYFNFYVTNSRVGFELRNQKNEGNTQNGTENLVHMYKDVALNDGDNTVALKIEKNKGYKLFLNGKMIKEVKDTNTKFLNNIENLDSAFIGKTNRYGQSNEYNFKGNIGFMNIYNEPLGDDYLLSKTGETK
Q: B1 was tested. Which “glycan array binding signal (z-score)” value [1] did it give?
A: 5.87

Q: What about the “glycan array binding signal (z-score)” value [2] of the same binder?
A: -0.157

Q: And the “glycan array binding signal (z-score)” value [3]?
A: 7.8

Q: What about the “glycan array binding signal (z-score)” value [4] of the same binder?
A: 5.95

Q: What about the “glycan array binding signal (z-score)” value [5] of the same binder?
A: 7.24

Q: What about the “glycan array binding signal (z-score)” value [6] of the same binder?
A: 4.71

Q: And the “glycan array binding signal (z-score)” value [7]?
A: 0.183

Q: And the “glycan array binding signal (z-score)” value [8]?
A: -0.197

Q: And the “glycan array binding signal (z-score)” value [9]?
A: -0.046

Q: What about the “glycan array binding signal (z-score)” value [10] of the same binder?
A: -0.2

Q: What about the “glycan array binding signal (z-score)” value [11] of the same binder?
A: 0.647

Q: What about the “glycan array binding signal (z-score)” value [12] of the same binder?
A: 6.28

Q: What about the “glycan array binding signal (z-score)” value [13] of the same binder?
A: -0.044

Q: What about the “glycan array binding signal (z-score)” value [14] of the same binder?
A: -0.252
